Test results reported in PubChem BioAssay.
Several values for one entry are separate records, joined by “and”; a condition that tells them apart may be missing. Equal entries are not always repeated. Activity calls are given as the source filed them.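 Rule for the calls, unless noted: active = compound raises insulin release from rat beta cells at 5 mM glucose, no numeric limit stated; inactive = the rest.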

How the values were obtained:
[1] = Wnt pathway potentiators raising nuclear beta-catenin – imaging, WNT3A-conditioned medium, mouse C2C12, NPC library, primary screen (AID 1117326; in the data active = nuclear beta-catenin stimulation mostly above about 4.2%, no sharp cut-off; inactive = mostly below about 10%); conditions: stronger effect = higher value
[2] = stimulators of insulin release from INS-1E, primary screen, cell-based, 5 mM glucose, NPC library (AID 1117329); conditions: rat INS-1E insulin secretion, at 10 µM, stronger effect = higher value
[3] = growth inhibition of GSK3B-pretreated HCT116 cells – cell-based, CellTiter-Glo, 0.2 to 20 µM (AID 1117336;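 active = compounds lowering colon cancer cell viability after pretreatment blocking the GSK3B kinase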); conditions: HCT116 viability after GSK3B inhibitor, at 20 µM, stronger effect = higher value
[4] = inhibition of endothelial tube formation, primary screen, imaging, VEGF stimulated, CD31 staining, tube area, NPC library (AID 1117340;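 active = compound that reduces growth-factor-driven endothelial tube area in a mixed cell culture, no cutoff stated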); conditions: VEGF-stimulated ADSC/ECFC co-culture, at 10 µM, stronger effect = higher value
[5] = GLP1 release stimulators, primary, NCI-H716, NPC library (AID 1117341;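 active = compound raises GLP1 secretion from the human gut endocrine cells, with no numeric limit stated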); conditions: NCI-H716 cells, at 10 µM, stronger effect = higher value
[6] = HCT116 colon cancer cell growth inhibition, primary screen, CellTiter-Glo luminescence, NPC library (AID 1117342;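 active = compounds that lower survival of HCT116 colon cancer cells in the luminescence readout, no numeric limit stated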); conditions: at 20 µM (top of the series)
[7] = reduced SW480 viability measured with CellTiter-Glo, NPC library, primary (AID 1117343;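 active = compounds that lower viability of the colon cancer cells in the luminescence readout, with no numeric limit stated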); conditions: CellTiter-Glo luminescence; at 20 µM (top of the series)
[8] = NPC library primary testing for decreased DLD-1 cell viability via CellTiter-Glo (AID 1117346;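 active = compounds that lower survival of DLD-1 colon cancer cells in the luminescence readout, no cutoff given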); conditions: DLD-1 viability, CellTiter-Glo luminescence; at 20 µM (top of the series)
[9] = EMT-state selective cytotoxicity in co-culture – imaging, PC-3E GFP, TEM4-18 mCherry, primary screen (AID 1345086;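 active = compounds killing one labelled cell type while sparing the other, by normalised counts and ratio limits, not self-fluorescent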;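 for all read-outs here: cells exposed to compound for 72 h before imaging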;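 for red/green cell ratio (normalised): normalised mesenchymal count divided by normalised epithelial count so high means epithelial killing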); conditions: PC-3E GFP / TEM4-18 mCherry co-culture, imaging cell counts, at 1 µM; for red/green cell ratio (normalised): actives lie on both sides
[10] = test system: Aerobactin synthetase IucA (Klebsiella pneumoniae hvKP1); experiment: IucA enzyme inhibition, primary screen, biochemical, Spectrum library (AID 1346200; call rule not given here;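 note: 100% = wells without compound and 0% = wells lacking enzyme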); conditions: malachite green pyrophosphate, A620, at 8 µM, stronger effect = lower value
[11] = viability loss with induced miR-34 in A549 – imaging, A549 dox-inducible miR-34, nuclei and caspase counts, primary screen (AID 1347080;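 active = compounds whose cell count with miR-34 switched on is under 0.7 times the count with it off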); conditions: A549 miR-34 inducible, Hoechst nuclei count, 48 h
[12] = target: NAD(+) hydrolase SARM1 (Homo sapiens) (UniProt Q6SZW1); experiment: blocking NAD cleavage by SARM1 SAM-TIR – cell lysate, NAD-Glo luminescence (AID 1508614;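 active = compound whose remaining NAD level is above about 45 nM, limit read from the data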;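 note: higher remaining NAD means stronger inhibition of SARM1 NADase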); conditions: SAM-TIR HEK293T lysate NADase, at 1 µM, stronger effect = higher value
[13] = galactose survival enhancers in mitochondrial complex I cybrids – cell-based, galactose medium, ATP luminescence, primary screen (AID 1645843;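 active = z-score of at least 1.8 in each of two replicates, scored against plate mean and spread of sample wells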;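 note: positive z means more ATP and so rescue of galactose-driven cybrid death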); conditions: complex I mutant cybrid cells, 72 h, stronger effect = higher value
[14] = MELAS cybrid and Rieske KO viability enhancers – cell-based, MELAS cybrids, Rieske KO mouse fibroblasts, CellTiter-Glo, primary screen (AID 1508586;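 active = mean z-score across replicates of 1.96 or higher in either the MELAS or the Rieske mutant cell line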;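 note: z relative to plate mean and SD of compound and empty wells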); conditions: low glucose
[15] = target: Mitogen-activated protein kinase 7 (Homo sapiens) (UniProt Q13164); experiment: Gal4-ERK5 driven luciferase induction – cell-based, HTS, primary screen (AID 1508626;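 active = luciferase signal above three times the same-plate solvent-only control wells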;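 note: luciferase driven by Gal4-ERK5 fusion binding five Gal4 sites before minimal TATA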); conditions: HeLa Gal4-ERK5 transactivation, 18 h, at 5 µM, stronger effect = higher value
[16] = P. berghei load reduction in hepatocytes – cell-based, HepG2, luciferase luminescence, HepG2 viability, primary screen (AID 624349; in the data active = parasite load remaining mostly below about 12%, no sharp cut-off; inactive = mostly above about 10%;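 note: 100% = mean of DMSO negative control wells on the same plate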); conditions: P. berghei liver stage in HepG2, luciferase luminescence, concentration not given here; parasite load remaining: stronger effect = lower value; viability: measured here: HepG2 viability without parasites
[17] = counts scaled to control wells, 1 = unselective
[18] = measured here: epithelial PC-3E GFP cell survival
[19] = measured here: mesenchymal TEM4-18 mCherry cell survival
[20] = measured here: total cells without miR-34 induction
[21] = measured here: relative caspase fold change +Dox/-Dox
[22] = measured here: total cells with miR-34 induction, stronger effect = lower value
[23] = MELAS cybrid survival, CellTiter-Glo 48 h, stronger effect = higher value
[24] = Rieske KO mouse fibroblast survival, CellTiter-Glo 72 h

Chain of NAD(+) hydrolase SARM1 (Homo sapiens) (Q6SZW1 whole entry, looked up): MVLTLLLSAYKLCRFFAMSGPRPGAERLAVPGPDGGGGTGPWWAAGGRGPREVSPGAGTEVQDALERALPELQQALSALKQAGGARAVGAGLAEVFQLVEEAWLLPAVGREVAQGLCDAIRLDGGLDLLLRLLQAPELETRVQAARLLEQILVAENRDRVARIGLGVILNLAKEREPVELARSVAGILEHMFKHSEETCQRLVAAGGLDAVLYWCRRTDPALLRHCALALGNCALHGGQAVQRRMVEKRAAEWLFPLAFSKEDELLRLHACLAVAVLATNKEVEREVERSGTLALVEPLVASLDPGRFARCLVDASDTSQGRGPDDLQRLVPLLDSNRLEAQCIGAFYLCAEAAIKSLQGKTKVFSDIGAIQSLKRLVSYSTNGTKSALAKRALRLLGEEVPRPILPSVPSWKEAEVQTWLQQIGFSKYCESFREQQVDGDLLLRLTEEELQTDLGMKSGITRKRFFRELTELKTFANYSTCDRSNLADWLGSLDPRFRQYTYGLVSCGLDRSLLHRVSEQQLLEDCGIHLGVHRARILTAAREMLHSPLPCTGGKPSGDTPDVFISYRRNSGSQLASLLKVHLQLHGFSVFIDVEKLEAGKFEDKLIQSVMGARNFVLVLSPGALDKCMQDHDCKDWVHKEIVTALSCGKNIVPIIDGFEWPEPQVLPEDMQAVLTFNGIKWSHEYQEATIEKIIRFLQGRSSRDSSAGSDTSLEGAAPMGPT
Chain of Mitogen-activated protein kinase 7 (Homo sapiens) (Q13164 whole entry, looked up, the tested form may be a part): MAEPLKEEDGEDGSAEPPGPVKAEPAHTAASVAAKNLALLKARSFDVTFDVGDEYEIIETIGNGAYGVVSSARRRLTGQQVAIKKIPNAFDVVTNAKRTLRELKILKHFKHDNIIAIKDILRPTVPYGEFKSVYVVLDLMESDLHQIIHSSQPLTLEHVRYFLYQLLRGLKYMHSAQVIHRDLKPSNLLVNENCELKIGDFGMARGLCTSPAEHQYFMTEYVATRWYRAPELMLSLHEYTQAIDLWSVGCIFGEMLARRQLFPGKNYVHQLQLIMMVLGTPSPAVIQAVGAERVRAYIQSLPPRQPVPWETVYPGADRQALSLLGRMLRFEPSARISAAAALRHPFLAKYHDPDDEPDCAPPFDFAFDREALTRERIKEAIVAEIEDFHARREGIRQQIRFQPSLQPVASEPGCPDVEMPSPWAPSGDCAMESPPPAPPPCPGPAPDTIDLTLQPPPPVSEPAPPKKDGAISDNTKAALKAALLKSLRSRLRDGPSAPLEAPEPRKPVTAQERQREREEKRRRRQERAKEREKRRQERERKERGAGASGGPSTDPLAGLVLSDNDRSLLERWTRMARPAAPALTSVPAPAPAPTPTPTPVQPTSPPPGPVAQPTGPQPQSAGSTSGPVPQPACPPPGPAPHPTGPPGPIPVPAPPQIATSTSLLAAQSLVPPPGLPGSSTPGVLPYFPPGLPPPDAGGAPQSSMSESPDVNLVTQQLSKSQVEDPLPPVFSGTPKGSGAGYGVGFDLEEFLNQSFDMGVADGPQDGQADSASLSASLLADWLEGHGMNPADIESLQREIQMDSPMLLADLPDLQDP

For NN=C(N)N, the nuclear beta-catenin stimulation ([1]; at 10 µM) was 0.8% (inactive), the nuclear beta-catenin stimulation ([1]; stimulation, at 2 µM) was 6.5% and the insulin secretion stimulation [2] was 1.9% (inactive). The viability decrease [3] was -34.7% (inactive), the tube area decrease [4] was -0.5% (inactive) and the GLP1 secretion stimulation [5] was -3.5% (inactive). The inhibition of viability [6] was 0.63% (inactive), the viability decrease (inhibition) [7] was 20.2% (inactive) and the viability decrease (inhibition) [8] was -6% (inactive). The red/green cell ratio (normalised) [9, 17] was 0.96 (inactive) and 0.91 (inactive), the normalised cell number [9, 18] was 1.02 and 1.25 and the normalised cell number [9, 19] was 0.98 and 1.14. For the same compound, the activity remaining [10] was 107% (inactive), the cell count [11, 20] was 10500 and 9550 and 9270 and the remaining NAD [12] was 10 nM (inactive). For the same compound, the z-score [13] was 0.575 (inactive) and 0.155 (inactive) and 0.34 (inactive).
With COc1cccc([C@@]2(O)CCCC[C@@H]2CN(C)C)c1 the nuclear beta-catenin stimulation ([1]; at 10 µM) was 4.3% (inactive), the nuclear beta-catenin stimulation ([1]; stimulation, at 2 µM) was 1.4% and the insulin secretion stimulation [2] was 9.4% (inactive). The viability decrease [3] was 34.1% (inactive), the tube area decrease [4] was -7.2% (inactive) and the GLP1 secretion stimulation [5] was 4.9% (inactive). The inhibition of viability [6] was 30.7% (inactive), the viability decrease (inhibition) [7] was 75.1% (active) and the viability decrease (inhibition) [8] was 20.8% (inactive). The fold change ([11]; stronger effect = lower value) was 0.937 (inactive), the fold change [11, 21] was 0.969 and the cell count [11, 22] was 10100. For the same compound, the cell count [11, 20] was 10700, the z-score [14, 23] was 0.879 (inactive) and 0.255 (inactive) and the z-score [14, 24] was 0.166 and -0.539. The remaining NAD [12] was 10 nM (inactive), the luciferase signal [15] was 40 AU (inactive) and the z-score [13] was 0.845 (inactive).
For CNCC(=O)c1ccc(O)c(O)c1, the nuclear beta-catenin stimulation ([1]; at 10 µM) was -2.8% (inactive), the nuclear beta-catenin stimulation ([1]; stimulation, at 2 µM) was -1.5% and the insulin secretion stimulation [2] was -0.7% (inactive). The viability decrease [3] was 44.4% (inactive), the tube area decrease [4] was -23.7% (inactive) and the GLP1 secretion stimulation [5] was -4.7% (inactive). The inhibition of viability [6] was 20.7% (inactive), the viability decrease (inhibition) [7] was 24.3% (inactive) and the viability decrease (inhibition) [8] was 19.2% (inactive). The red/green cell ratio (normalised) [9, 17] was 1.24 (inactive), the normalised cell number [9, 18] was 1.18 and the normalised cell number [9, 19] was 1.47. The fold change ([11]; stronger effect = lower value) was 0.925 (inactive) and 0.971 (inactive), the fold change [11, 21] was 0.648 and 0.466 and the cell count [11, 22] was 6760 and 7680. For the same compound, the cell count [11, 20] was 7310 and 7920, the z-score [14, 23] was -0.0398 (inactive) and the z-score [14, 24] was -0.269. For the same compound, the remaining NAD [12] was 10 nM (inactive).
In the case of CC[C@]1(O)CC[C@H]2[C@@H]3CCC4=CCCC[C@@H]4[C@H]3CC[C@@]21C, the parasite load remaining [16] is reported as 95.1% (inactive), the viability [16] is reported as 75.2% and the nuclear beta-catenin stimulation ([1]; at 10 µM) is reported as 8.1% (inactive). The nuclear beta-catenin stimulation ([1]; stimulation, at 2 µM) was 0.5%, the insulin secretion stimulation [2] was 1.8% (inactive) and the viability decrease [3] was 70.7% (active). For the same compound, the tube area decrease [4] was 66.4% (active), the GLP1 secretion stimulation [5] was 2.3% (inactive) and the inhibition of viability [6] was 64.1% (active). For the same compound, the viability decrease (inhibition) [7] was 97.8% (active) and the viability decrease (inhibition) [8] was 73% (active).
For O=[N+]([O-])c1ccc([As](=O)(O)O)cc1, the nuclear beta-catenin stimulation ([1]; at 10 µM) was 2.2% (inactive), the nuclear beta-catenin stimulation ([1]; stimulation, at 2 µM) was 1% and the insulin secretion stimulation [2] was -1.1% (inactive). The viability decrease [3] was -9.2% (inactive), the tube area decrease [4] was 3.2% (inactive) and the GLP1 secretion stimulation [5] was -5.4% (inactive). For the same compound, the inhibition of viability [6] was -30.4% (inactive), the viability decrease (inhibition) [7] was 101% (active) and the viability decrease (inhibition) [8] was -9.5% (inactive). For the same compound, the red/green cell ratio (normalised) [9] was 0.85 (inactive), the normalised cell number [9, 18] was 1.16 and the normalised cell number [9, 19] was 0.99. The fold change ([11]; stronger effect = lower value) was 0.887 (inactive), the fold change [11, 21] was 1.5 and the cell count [11, 22] was 8880. The cell count [11, 20] was 10000 and the remaining NAD [12] was 10 nM (inactive).
With COC[C@@H](NC(C)=O)C(=O)NCc1ccccc1 the nuclear beta-catenin stimulation ([1]; at 10 µM) was 0.6% (inactive), the nuclear beta-catenin stimulation ([1]; stimulation, at 2 µM) was -0.7% and the insulin secretion stimulation [2] was -0.4% (inactive). For the same compound, the viability decrease [3] was -7.9% (inactive), the tube area decrease [4] was -1.1% (inactive) and the GLP1 secretion stimulation [5] was -0.8% (inactive). The inhibition of viability [6] was 1.2% (inactive), the viability decrease (inhibition) [7] was -1% (inactive) and the viability decrease (inhibition) [8] was 9.6% (inactive).
